The list is not random: actives were taken first. Their share in the collection is about 0.97%.
SKBR3 24h inh – SK-BR-3 proliferation inhibitors, primary screen, cell-based, human, 24 h; SK-BR-3 viability, CellTiter-Glo ATP luminescence; stronger effect = lower value; viability, % at 10 µM; 0.47% of 41,000 active;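 active = viability at or below the median of all test compounds minus 3 SD, in both replicates if run twice, cut at about 45% in these data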
mHtt clearance – clearance of mutant huntingtin inclusions, primary screen, imaging, HeLa Exon1htt(103Q)mCFP, confocal imaging; aggregate imaging; zero = plate's median compound well; 0.42% of 47,000 active; inhibition, % at 1.5 µM;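 active = inhibition of aggregate fluorescence above about 70%, also judged a hit by eye on the cell image, limit read from the data, passing the limit was not always enough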;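 note: cells exposed to compound for three days before fixation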
HER2 expr 66K – inhibitors of Her2 protein expression, primary screen, SKBR-3 cells, AlphaScreen, 66K library. SKBR-3 HER2 protein level, 18-24 h; stronger effect = lower value. HER2 level % of control, % at 10 µM. 0.69% of 65,000 active;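 active = HER2 level under 5% of the carrier-only control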;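 note: lower value means stronger loss of Her2 protein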
Target sequence (P04626 whole entry, looked up): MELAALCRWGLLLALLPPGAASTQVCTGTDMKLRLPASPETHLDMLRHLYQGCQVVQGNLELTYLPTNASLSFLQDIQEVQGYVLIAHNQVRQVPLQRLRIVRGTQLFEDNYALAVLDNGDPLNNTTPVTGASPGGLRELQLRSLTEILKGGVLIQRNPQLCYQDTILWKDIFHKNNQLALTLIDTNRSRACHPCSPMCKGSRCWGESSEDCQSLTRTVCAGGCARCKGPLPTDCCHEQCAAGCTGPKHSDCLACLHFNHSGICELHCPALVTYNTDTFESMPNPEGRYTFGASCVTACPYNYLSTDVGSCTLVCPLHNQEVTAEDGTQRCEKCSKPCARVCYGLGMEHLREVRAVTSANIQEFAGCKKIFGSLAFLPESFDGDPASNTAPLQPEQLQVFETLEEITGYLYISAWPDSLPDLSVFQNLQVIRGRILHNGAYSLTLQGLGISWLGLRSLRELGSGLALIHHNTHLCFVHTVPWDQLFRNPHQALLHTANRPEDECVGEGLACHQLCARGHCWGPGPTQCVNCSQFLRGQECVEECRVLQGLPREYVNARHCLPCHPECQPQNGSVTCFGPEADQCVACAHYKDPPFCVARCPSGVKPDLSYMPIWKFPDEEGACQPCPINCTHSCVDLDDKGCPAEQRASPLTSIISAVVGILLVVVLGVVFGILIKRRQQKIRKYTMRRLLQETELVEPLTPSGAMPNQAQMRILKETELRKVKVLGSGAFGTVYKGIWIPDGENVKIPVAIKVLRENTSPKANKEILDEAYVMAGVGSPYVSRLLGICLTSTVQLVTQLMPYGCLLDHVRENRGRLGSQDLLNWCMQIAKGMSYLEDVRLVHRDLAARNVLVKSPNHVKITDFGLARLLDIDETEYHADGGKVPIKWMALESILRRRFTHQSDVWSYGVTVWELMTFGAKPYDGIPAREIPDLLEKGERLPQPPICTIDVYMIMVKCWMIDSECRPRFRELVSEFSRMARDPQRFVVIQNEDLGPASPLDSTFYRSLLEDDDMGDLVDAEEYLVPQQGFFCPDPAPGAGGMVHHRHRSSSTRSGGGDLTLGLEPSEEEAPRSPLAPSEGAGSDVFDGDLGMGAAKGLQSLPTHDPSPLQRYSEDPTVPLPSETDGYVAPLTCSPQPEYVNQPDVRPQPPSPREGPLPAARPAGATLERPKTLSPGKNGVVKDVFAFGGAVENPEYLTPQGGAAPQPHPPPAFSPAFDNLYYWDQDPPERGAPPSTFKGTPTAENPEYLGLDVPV
Hits are given with their value; – = inactive; ? = inconclusive; · = no result given.

SMILES	SKBR3 24h inh	mHtt clearance	HER2 expr 66K
CCCC(=O)Nc1ccc(C(=O)Nc2nnc(COC)s2)cc1	–	·	–
COCCCN1C(=O)C(=O)/C(=C(/O)c2ccc(OCC(C)C)cc2)C1c1cccnc1 (configuration not stated)	–	·	-21
Nc1nnc(-c2cccnc2)s1	·	·	–
CN(C)c1nc(SCC#N)nc(N(C)C)n1	–	72	–
CCCNS(=O)(=O)c1ccc(OCC(=O)NCc2ccc3c(c2)OCO3)cc1	–	·	–
Clc1ccc(-c2nnc(-c3ccccc3)o2)c(Cl)c1	·	·	-26
O=C(O)CC1SC(=Nc2ccccc2)N(c2ccccc2)C1=O (configuration not stated)	–	·	·
COc1ccc(CC(NC(C)=O)C(=O)NC2CCN(c3nc(C)cc(C)c3C#N)CC2)c(OC)c1 (configuration not stated)	–	·	–
Cc1sc2ncnc(Sc3nnnn3-c3ccc(Cl)cc3)c2c1C	·	·	-13
O=C(Nc1ccc(N2CCN(Cc3ccccc3)CC2)cc1)c1ncn[nH]1	–	–	–
CCN(CC)C(=O)c1cn(CC)c(=O)c2cc(OC)c(OC)cc12	–	·	–
CCC(C)Sc1nc2ccccc2c(=O)[nH]1 (configuration not stated)	·	–	·
Fc1ccc(-c2nnc(CN3CCC(c4nc5ccccc5s4)CC3)o2)cc1	·	·	–
O=C(CCN1C(=O)c2ccccc2C1=O)Nc1cccnc1	·	–	·
Cc1noc(C)c1CSCC(=O)OCC(=O)NC1CCCCC1	32	·	–
COc1ccc(N2C(=O)C(CC(=O)O)S/C2=C\C(C)=O)cc1 (configuration not stated)	31	·	–
CC(C)(C)OCC(NC(=O)C(CC(N)=O)NC(=O)OC(C)(C)C)C(=O)OC(C)(C)C (configuration not stated)	–	·	–
CCC(=O)Nc1ccc(S(=O)(=O)c2ccc(NC(=O)CC)cc2)cc1	–	–	–
CCn1c2ccccc2c2cc(C3C(C#N)=C(N)Oc4n[nH]c(COC)c43)ccc21 (configuration not stated)	?	?	-24
O=C(CN1CCC(c2nc3ccccc3s2)CC1)NCc1cccs1	–	–	-13
COc1cc(NS(=O)(=O)c2ccc(C)cc2)c2ncccc2c1	–	·	-5.2
COc1ccc2cc(S(=O)(=O)N3CCCCC3)ccc2c1S(=O)(=O)N1CCCCC1	–	–	–
Cc1ccc(CSC2=Nc3ccccc3C3=NC(CC(=O)NCc4ccco4)C(=O)N23)cc1 (configuration not stated)	·	·	–
O=C(COc1ccccc1)NCC1CCCO1 (configuration not stated)	·	–	·
c1ccc2c(c1)C(=Nn1cnnc1)c1ccccc1-2	–	–	–
SMILES	SKBR3 24h inh	mHtt clearance	HER2 expr 66K
COc1ccc(OC)c(S(=O)(=O)Nc2ccc(O)c3ccccc23)c1	·	–	1.2
CCN(CC)S(=O)(=O)c1ccc(Cc2ncc(C(F)(F)F)cc2Cl)s1	·	–	·
COc1ccc(S(=O)(=O)NCCc2csc(C)n2)cc1C	–	·	–
O=C1c2ccccc2C(=O)N1CCc1nc2ccccc2c(=O)n1Cc1ccco1	–	·	–
COC1=CC(=O)OC12CCCCC2	–	70	–
COc1ccc(S(=O)(=O)Nc2cc(C)ccn2)cc1	·	–	·
CCOC(=O)c1sc2nc(N3CCOCC3)c3c(c2c1N)CC(C)(C)N(C)C3	·	–	·
Cn1nc(C(=O)Nc2c(-c3ccccc3)nc3sccn23)c2ccccc2c1=O	·	·	1.1
COC(=O)c1sc(S(=O)(=O)N2CCN(c3ccccc3)CC2)c(C(=O)OC)c1C	–	·	-30
O=C(OCc1nnc(-c2ccccc2)o1)c1ccc(S(=O)(=O)NCc2ccco2)cc1	–	71	–
CCOC(=O)c1c(-c2cccs2)csc1NC(=O)CN(CC)CC	·	–	·
O=C1/C(=N/n2cnnc2)c2ccccc2N1Cc1ccccc1	–	·	-16
CN(C)c1nc(N(C)C)nc(N(C)C)n1	–	·	–
CCOC(=O)c1ccccc1NC(=O)Cn1cnc2c(cnn2-c2ccc(OC)cc2)c1=O	–	86	–
CC(C)N=C(NC#N)SCc1ccc(F)cc1	–	–	–
Cc1cccc2cc(C#N)c(NCCNC(=O)NC3CCCCC3)nc12	–	·	–
COc1ccc(CC(=O)Nc2cccc(-c3nnc(-c4cccc(C)c4)o3)c2)cc1OC	?	·	-0.4
CS(=O)(=O)N(CC(=O)NC1CCCCC1)c1cccc(Cl)c1	–	–	–
COc1ccccc1CN(Cc1cc2cc(C)ccc2[nH]c1=O)Cc1nnnn1CC1CCCO1 (configuration not stated)	37	–	–
COc1ccc(OC)c(S(=O)(=O)Nc2ccc(O)c(Sc3ncn[nH]3)c2)c1	–	86	–
COc1ccc(CC(=O)Nc2cccc(-c3nnc(-c4ccc(C)cc4)o3)c2)cc1OC	·	·	–
CCCn1c2c(c(O)c(C(=O)NCCCN(CC)CC)c1=O)CCCC2	·	74	·
O=c1cc(C(F)F)oc2c1ccc1ccccc12	·	·	–
O=C(CSc1oc(-c2ccc(F)cc2)nc1S(=O)(=O)c1ccccc1)NCC1CCCO1 (configuration not stated)	–	·	–
Cc1ccccc1S(=O)(=O)Nc1nc2ccccc2nc1N1CCOCC1	–	·	–
SMILES	SKBR3 24h inh	mHtt clearance	HER2 expr 66K
Clc1ccc(CSc2nnc([C@@H]3CCCN3)o2)cc1Cl	–	–	–
CN(C(=O)c1ccc(C#N)cc1)c1nnc(-c2ccccn2)s1	·	80	·
Cc1cccc2cc(C#N)c(NCCNS(=O)(=O)c3ccc4c(c3)OCCO4)nc12	30	–	–
COc1cccc(CNc2cccc3cccnc23)c1O	–	–	–
O=C(Nc1nc2ccccc2s1)C1CC(=O)N(c2ccc(F)cc2)C1 (configuration not stated)	·	–	·
COC(=O)c1ccc(-c2sc3nc(N4CCOCC4)c4c(c3c2N)CC(C)(C)OC4)o1	34	·	–
CCOC(=O)c1c(-c2cccs2)csc1NC(=O)c1ccco1	–	–	-28
COc1ccc(C(=O)COC(=O)CSCc2c(C)noc2C)cc1OC	·	–	–
COc1ccccc1NC(=O)NC1(C(=O)N2CCC(O)CC2)CCCCC1	·	·	–
Cc1ccc(C2CC(=O)N(c3ccc(F)cc3)C3=C2C(=O)CCC3)cc1 (configuration not stated)	·	79	·
O=C(c1cccs1)c1ccc(-c2cccs2)s1	–	·	-2.5
N#CCCCSc1nnnn1-c1cccc(Cl)c1	–	·	–
O=C(NC1CCCCC1)C(c1ccc(O)cc1)N(CC1CCCO1)C(=O)C1COc2ccccc2O1 (configuration not stated)	·	–	·
Cc1ccc(Cn2ccc(NC(=O)c3c(-c4ccccc4Cl)noc3C)n2)cc1	·	·	–
CCOC(=O)N1CCC(N2CC34C=CC(O3)C(C(=O)O)C4C2=O)CC1 (configuration not stated)	·	–	–
CCOC(=O)C1=C(SCC(=O)Nc2ccccc2)NC(=O)C(C#N)C12CCCCC2 (configuration not stated)	–	–	–
O=C(OCCN(C1=NS(=O)(=O)c2ccccc21)c1ccc(Cl)cc1)c1ccco1	–	–	–
CNC(=O)c1csc(-c2ccc(C)cc2)n1	·	–	·
COc1cc2c(C(=O)Nc3ccc4c(c3)OCO4)cn(CC(C)C)c(=O)c2cc1OC	–	·	–
CCc1nc2ccccc2c(=O)n1CCCCn1c(CC)nc2ccccc2c1=O	·	·	–
